From PubChem BioAssay (NCATS) come the findings set out here.

Each structure is given as a SMILES string. Records with an inconclusive call do not appear. Some structures have more than one record in an assay (separate samples or runs), and their calls can disagree. The source made the active and inactive calls. Calls come from the whole dose curve; as a rule, active = well fitted curve in the direction sought with a large enough effect; inconclusive = small, poorly fitted or top-dose-only effect, or another doubt; inactive = no such curve, though single readings can be large; an effect the other way counts as inactive or inconclusive.

A short description of assay [1]: BET inhibitor-based combinations targeting novel dependencies in MECOM-rearranged (r) AML: SET-2 cell line (AID 2202231).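 For viability: plate controls were DMSO treated cells for no effect and wells without cells for full effect.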 Note: nearly all actives have a fitted effect of over 35% in size. The following applies: SET-2 AML cells viability, CellTiter-Glo luminescence, 48 h; viability: stronger effect = lower value, concentration not given here. In short, it runs like this:
(§1)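 500 cells/well; 11-pt dose curve; 48 h, standard incubator; CellTiter-Glo luminescence after 15 min RT; DMSO/empty-well normalization; AUC plus Z-AUC (mean-centered within each line).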

Assay [2] can be described thus: BET inhibitor-based combinations targeting novel dependencies in MECOM-rearranged (r) AML: OCI-AML3 cell line (AID 2202232). Note: nearly all actives have a fitted effect of over 35% in size. The following applies: Potency: OCI-AML3 viability. The essentials:
as §1

A short description of assay [3]: BET inhibitor-based combinations targeting novel dependencies in MECOM-rearranged (r) AML: MV-4-11 cell line (AID 2202233). Note: nearly all actives have a fitted effect of over 45% in size. The essentials: (§2)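 Cells were plated at 500 per well and exposed to each drug across an 11-point dose range for 48 hr at standard incubator conditions. Viability was read by CellTiter-Glo luminescence, and activity was expressed as AUC and per-cell-line Z-transformed AUC.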

For assay [4], the target named is Retinaldehyde dehydrogenase 3 (Homo sapiens) (UniProt P47895). Nature of the assay: qHTS for Inhibitors of the Aldehyde Dehydrogenase Family (ALDH1A3) Primary screen (AID 2061315). In general terms: In qHTS, concentration-response curves come from the screen itself.
The nature of assay [5]: BET inhibitor-based combinations targeting novel dependencies in MECOM-rearranged (r) AML: HNT-34 cell line (AID 2202234). Note: nearly all actives have a fitted effect of over 35% in size. The essentials: as §2
A short description of assay [6]: BET inhibitor-based combinations targeting novel dependencies in MECOM-rearranged (r) AML: UCSD-AML1 cell line (AID 2202235). Note: nearly all actives have a fitted effect of over 40% in size. In short, it runs like this:
as §2

A short description of assay [7]: BET inhibitor-based combinations targeting novel dependencies in MECOM-rearranged (r) AML: AML-191 cell line (AID 2202236; note: nearly all actives have a fitted effect of over 35% in size). The essentials: as §1
Assay [8] in a line: BET inhibitor-based combinations targeting novel dependencies in MECOM-rearranged (r) AML: AML-194 cell line (AID 2202237; note: nearly all actives have a fitted effect of over 40% in size). In short, it runs like this: as §1
Potency is the fitted concentration of half-maximal effect.

`CC(C)NCCCn1c(Sc2cc(Cl)cc(Cl)c2)nc2c(N)ncnc21`: the viability in assay [1] was 98.3% (inactive). The Potency was 10.5 µM (active) in assay [2] and 14.8 µM (active) in assay [3].
Regarding `CN(C)c1ccc(Nc2nc(N)n(C(=O)c3c(F)cccc3F)n2)cc1`, the Potency in assay [4] was 14.1 µM (active); in assay [1], 18.6 µM (active); in assay [2], 23.5 µM (active); in assay [3], 4.17 µM (active); in assay [5] it was 14.8 µM (active); in assay [6], 2.63 µM (active).
Turning to `Cc1cc(C(=O)NOCCO)c(Nc2ccc(I)cc2F)n(C)c1=O`, in assay [1], the viability is 96.3% (inactive). Besides, the values for the Potency in assay [2], in assay [3] and in assay [5] were 0.0059 µM (active), 0.0295 µM (active) and 0.0468 µM (active), respectively.
With `COc1ccc(-c2nc(N3CCOCC3)c3sc(CN(C)c4ncc(C(=O)NO)cn4)cc3n2)cn1`, the Potency in assay [1] was 0.0295 µM (active); in assay [2], 0.0332 µM (active); in assay [3], 0.0235 µM (active); in assay [5], 0.0417 µM (active); in assay [6], 0.0295 µM (active); in assay [7], 0.0468 µM (active).
`CC1(C)C(N(O)C(=O)Nc2ccc(Cl)cc2)N(c2ccc(Cl)cc2)C(=O)N1CC(=O)N/N=C/C=C/c1ccc([N+](=O)[O-])o1` (stereo unspecified): the Potency was 20.9 µM (active) in assay [1], 3.32 µM (active) in assay [2], 4.68 µM (active) in assay [3] and 13.2 µM (active) in assay [5].
Take `CN(CCO)C1CCN(c2ccc(Nc3ncc4c5ccnc(F)c5n(C5CCCC5)c4n3)nc2)CC1`: the Potency in assay [1] was 2.04 µM (active); in assay [2], 0.182 µM (active); in assay [3] it was 0.129 µM (active); in assay [5], 1.82 µM (active).
For the molecule `COC1CC(C(=O)c2ccc3c(N)ncc(-c4ccc(-c5cnn(C)c5)cc4)c3n2)C1` (stereo unspecified), in assay [1], the viability was 92.9% (inactive). For the same molecule, the Potency in assay [2] was 8.33 µM (active); in assay [3] it was 2.95 µM (active).
Take `N#C/C(=C\c1ccc(O)c(O)c1)C(=O)NCc1ccccc1`: the Potency in assay [1] is 14.8 µM (active).
Consider `O=c1cc(O)c(Cl)c[nH]1`, for which the viability in assay [1] was 115% (inactive). Besides, the Potency result in assay [2], in assay [3], in assay [5], in assay [6] and in assay [7] was “inactive” in each case.
On to `Nc1ccn([C@@H]2O[C@H](CO)[C@@H](O)[C@H]2O)c(=O)n1`, for which the viability in assay [1] is 117% (inactive). Also, the Potency entry in assay [2], in assay [5], in assay [6] and in assay [7] was “inactive” throughout. Further, the Potency in assay [3] was 16.6 µM (active).
On to `CN1C(=O)N[C@H](Cc2c[nH]c3c(Cl)cccc23)C1=O`, for which the viability in assay [1] was 113% (inactive). Also, the Potency result in assay [2], in assay [5], in assay [6] and in assay [7] was “inactive” in each case. Moreover, the Potency in assay [3] is 37.2 µM (active).
In the case of `NS(=O)(=O)c1ccc(S(=O)(=O)Nc2cccc3c(Cl)c[nH]c23)cc1`, the Potency in assay [1] was 14.8 µM (active); in assay [2], 2.95 µM (active); in assay [3], 0.59 µM (active); in assay [5], 1.32 µM (active); in assay [6], 2.35 µM (active).
For `Cn1nccc1Nc1nccc(-c2cc3c(s2)C(C)(C)N(CCN2CCOCC2)C3=O)n1`, the viability in assay [1] was 105% (inactive). Moreover, the results for the Potency in assay [2] and in assay [3] were 1.32 µM (active) and 4.17 µM (active), respectively.
As to `C=CC(=O)N1C[C@H](Nc2ncnc3[nH]ccc23)CC[C@@H]1C`, in assay [1], the viability was 94.9% (inactive).
Consider `CCCc1cc(C(=O)N[C@H](Cc2ccc(-c3cccc(OC(F)(F)F)c3)nc2)C(=O)N[C@@H]2CCNC2)sc1C`, for which the Potency in assay [1] was 20.9 µM (active); in assay [2] it was 20.9 µM (active); in assay [3], 9.34 µM (active); in assay [5], 11.8 µM (active); in assay [6] it was 10.5 µM (active).
Consider `CNC(=O)Cn1cc(-c2ccc3c(c2)C(F)CC32NC(=O)N(CC(=O)N(Cc3ccc(F)cc3)[C@@H](C)C(F)(F)F)C2=O)cn1` (stereo partly specified), for which the Potency in assay [1] is 3.72 µM (active); in assay [3], 11.8 µM (active); in assay [5] it was 0.0742 µM (active); in assay [6], 118 nM (active) and inactive. For the same molecule, in assay [1], the viability was 103% (inactive). The Potency entry in assay [7] and in assay [8] was “inactive” throughout.
Take `COc1ccc(-c2cc(C(O)C3CCCCN3)c3ccccc3n2)cc1` (stereo unspecified): in assay [4], the Potency result is “inactive”. In addition, the Potency in assay [1] is 14.8 µM (active); in assay [2] it was 20.9 µM (active); in assay [3] it was 2.95 µM (active); in assay [6], 9.34 µM (active); in assay [7], 14.8 µM (active); in assay [8], 11.8 µM (active).
`CN(Cc1ccccc1)C(=O)c1ccc(S(=O)(=O)Nc2ccccc2)cc1`: the Potency result in assay [4], in assay [2], in assay [6], in assay [7] and in assay [8] was “inactive” each time. Further, the viability in assay [1] was 103% (inactive).
`CN1CCN(c2ccc(Nc3ncc4cc(C#N)c(=O)n(C5CCCC5)c4n3)cc2)CC1`: the Potency was 1.18 µM (active) in assay [1], 0.105 µM (active) in assay [2] and 0.186 µM (active) in assay [3].
In the case of `CC(=O)[C@]1(N)Cc2c(O)c3c(c(O)c2[C@@H](O[C@H]2C[C@H](O)[C@H](O)CO2)C1)C(=O)c1ccccc1C3=O`, the viability in assay [1] was 106% (inactive). Moreover, the Potency in assay [2] was 8.33 µM (active).
As for `Cc1[nH]c(/C=C2\C(=O)Nc3ccccc32)c(C)c1CCC(=O)O`, in assay [1], the viability was 83.1% (inactive). Also, the results for the Potency in assay [2] and in assay [3] were 20.9 µM (active) and 13.2 µM (active), respectively.
In the case of `C[C@H](O)[C@@H]1C(=O)N2C(C(=O)O)=C(S[C@@H]3CN[C@H](CNS(N)(=O)=O)C3)[C@@H](C)[C@@H]12`, the Potency result in assay [4], in assay [2], in assay [5], in assay [6], in assay [7] and in assay [8] was “inactive” throughout. Besides, the viability in assay [1] is 118% (inactive).
Take `O=C(NO)c1cnc(NC2(c3ccccc3)CC2)nc1`: the Potency in assay [1] was 6.61 µM (active); in assay [2], 5.9 µM (active); in assay [3], 3.32 µM (active); in assay [5], 6.61 µM (active); in assay [6], 8.33 µM (active); in assay [7], 7.42 µM (active).
For `CCC(=O)NC[C@H](Cc1ccc(OCCc2nc(-c3ccccc3)oc2C)cc1)N/C(C)=C\C(=O)c1ccc(C(F)(F)F)cc1`, the viability in assay [1] is 111% (inactive). Further, the values for the Potency in assay [2] and in assay [3] were 20.9 µM (active) and 23.5 µM (active), respectively.
Regarding `Cc1ccc(NC(=O)Nc2nnc(Sc3ncnc4cc(OCCCN5CCOCC5)ccc34)s2)cc1`, the viability in assay [1] is 111% (inactive). Besides, the Potency in assay [2] was 14.8 µM (active); in assay [3], 0.0166 µM (active); in assay [5], 14.8 µM (active).

As usually defined, the viability is a read-out of living cells in per cent, often relative to untreated cells.
